Where “and” joins values, the source holds several entries; their conditions need not be identical. Identical values can stand only once. Records with an inconclusive call do not appear. Calls of active or inactive are those of the source. Unless noted, calls follow the shape of the dose curve; as a rule, active = well fitted curve in the direction sought with a large enough effect; inconclusive = small, poorly fitted or top-dose-only effect, or another doubt; inactive = no such curve, though single readings can be large; an effect the other way counts as inactive or inconclusive.
What was measured:
[1] = Cell Viability - MRC5 (AID 434; calls by dose curve;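 also: potency is read from the fitted curve at half-maximal effect; potency reflects cytotoxicity seen as loss of intracellular ATP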); conditions: MRC5 lung fibroblast viability, qHTS
Summary of the method: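 AC50 values come from Hill-equation fits of intracellular ATP loss, measured by CellTiter-Glo luminescence. Normal lung fibroblasts (MRC5) had 40 hr compound treatment at 37 C, normalized between DMSO and 100 uM tamoxifen.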

[2] = molecular target: Mitogen-activated protein kinase 10 (Mus musculus) (UniProt Q61831); test: JNK3 AlphaScreen Assay (AID 530; active = well fitted curve in either direction with a large enough effect, not every such curve was filed as active;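 also: kinase came from lysate of stimulated human HepG2 cells; signal reports phosphorylation of biotinylated GST-cJun 1-79 at Ser73 with 10 µM ATP; % is scaled to controls: 0 for no effect and ±100 for the full control effect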); conditions: JNK3 lysate, c-Jun phosphorylation; series mostly up to 57.1 µM
Summary of the method: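 Kinase buffer: 20 mM Tris-HCl pH 7.6, 10 mM MgCl2, 1 mM DTT, 0.1 mM Na3VO4, 0.01% Tween-20; ATP 10 uM. Substrate biotin-GST-cJun(1-79), enzyme from activated HepG2 lysates. Detection by Ser73 phospho-antibody AlphaScreen.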

[3] = Cell Viability - Renal Proximal Tubule (AID 545); conditions: renal proximal tubule cells viability; series mostly up to 91.7 µM; also: nearly all actives have a fitted effect of over 40% in size
Summary of the method: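 Rat renal proximal tubule primary cells, 1000/well, exposed to compounds for 40 hr at 37 °C in complete medium; cellular ATP read by CellTiter-Glo luminescence. AC50 from concentration-response fitted with standard Hill equation.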

[4] = Cellular Toxicity (caspase-3) HepG2 (AID 654); conditions: HepG2 caspase-3 activation, luminescence, 0% = DMSO only, 100% = tamoxifen; series mostly up to 92.2 µM;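 also: cells exposed to compound for 16 hours before reading; 0% = DMSO alone and 100% = caspase signal from 100 µM tamoxifen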
Summary of the method: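 Luminescent Caspase-Glo 3/7 readout after 16 hr compound exposure of human hepatocellular carcinoma HepG2 cells at 37 °C; qHTS concentration-response, normalized DMSO = 0%, 100 uM tamoxifen = 100%; AC50 by standard Hill equation.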

[5] = Cellular Toxicity (caspase-3) SHSY5Y (AID 657); conditions: SH-SY5Y caspase-3 activation, DMSO zero, 10 µM staurosporine = 100%; series mostly up to 91.7 µM
Summary of the method: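 SH-SY5Y human neuroblastoma cells, 1500/well, exposed to compound for 16 hours at 37 °C in complete medium. Caspase-3/7 activity read by Caspase-Glo luminescence after 1 hr at room temperature, normalized to DMSO and 10 uM staurosporine; AC50 from Hill fit.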

[6] = Cellular Toxicity (caspase-3) H-4-II-E (AID 663); conditions: H-4-II-E rat hepatoma; Potency: caspase-3 activation; series mostly up to 92.2 µM;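 also: cells exposed to compound for 16 hr before readout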
Summary of the method: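 Caspase 3/7 activation measured by luminescent aminoluciferin substrate cleavage after 16 hr compound treatment of H-4-II-E cells in complete medium. Increase normalized between DMSO (basal) and 100 uM tamoxifen (100%); Hill-equation AC50 from concentration-response.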

[7] = Cellular Toxicity (caspase-3) Renal Proximal Tubule (AID 667); conditions: renal proximal tubule cells; series mostly up to 91.7 µM;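 also: cells exposed to compound for 16 hours at 37 °C before detection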
Summary of the method: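 Freshly isolated primary rat kidney proximal tubule cells, 1000/well, treated 16 hr at 37 °C, then Caspase-Glo 3/7 luminescence after 1 hr. Normalized to DMSO and 10 uM staurosporine; AC50 from Hill fit.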

[8] = Cell Viability - LYMP2-001 (AID 921); conditions: LYMP2-001 lymphoblastoid cell viability; series mostly up to 92.2 µM;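 also: 0% = DMSO only and full inhibition = tetraoctylammonium bromide control wells; nearly all actives have a fitted effect of over 70% in size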
Summary of the method: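 Human lymphoblastoid LYMP2-001 cells, 2500 per well, in complete medium, treated 24 h at 37 C. Viability from cellular ATP by CellTiter-Glo luminescence; AC50 from Hill-equation fits of qHTS concentration-response.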

[9] = MultiTox-Fluor Cytotoxicity Assay - LYMP1-003 - Dead Cells (AID 961); conditions: LYMP1-003 lymphoblastoid cells, dead-cell protease fluorescence; series mostly up to 92.2 µM; also: nearly all actives have a fitted effect of over 70% in size
Summary of the method: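 Dead-cell protease release, detected as bis-AAF-R110 fluorescence at 485/520 nm, was measured in LYMP1-003 cells after 16 h compound treatment at 37 C. AC50 values came from Hill-modeled qHTS curves normalized to DMSO (0%) and 15 uM tetraoctylammonium bromide (100%).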

[10] = Cell Viability - LYMP1-003 - Assay at 24 hr (AID 963); conditions: LYMP1-003 lymphoblastoid cell viability; series mostly up to 92.2 µM;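 also: plate controls were DMSO only for no effect and tetraoctylammonium bromide positive control for full effect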
Summary of the method: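 CellTiter-Glo luminescence (intracellular ATP) read after 24 hr, 37 C compound exposure of 2500 LYMP1-003 human lymphoblastoid cells/well in complete medium; qHTS concentration series; AC50 via standard Hill equation.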

[11] = Cell Viability - LYMP1-003 - Assay at 40 hr (AID 964); conditions: LYMP1-003 lymphoblastoid viability; series mostly up to 92.2 µM; also: % is scaled to controls: 0 for no effect and ±100 for the full control effect; nearly all actives have a fitted effect of over 60% in size
Summary of the method: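 LYMP1-003 lymphoblastoid cells, 2500/well; 5 hr preincubation, 40 hr compound exposure, 37 C; CellTiter-Glo 30 min RT; luminescence; Hill-fit AC50. Positive control tetraoctylammonium bromide.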

[12] = Cell Viability - LYMP2-006 (AID 978); conditions: LYMP2-006 lymphoblastoid cell viability, qHTS; series mostly up to 92.2 µM;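 also: cells exposed to compound for 24 hours; % is scaled to controls: 0 for no effect and ±100 for the full control effect; nearly all actives have a fitted effect of over 60% in size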
Summary of the method: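 Human lymphoblastoid cells (LYMP2-006), 2500/well in complete medium, were treated with compound for 24 hr at 37 C. Cellular ATP was read by CellTiter-Glo luminescence after 30 min, and AC50 values came from Hill-equation fits of concentration-response data.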

[13] = Cell Viability - LYMP2-008 (AID 980); conditions: LYMP2-008 lymphoblastoid cell viability, qHTS; series mostly up to 92.2 µM; also: % is scaled to controls: 0 for no effect and ±100 for the full control effect; nearly all actives have a fitted effect of over 60% in size
Summary of the method: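 Luminescent ATP read-out (CellTiter-Glo, 30 min RT) after 24 hr compound exposure at 37 C of human lymphoblastoid cells in complete medium. Decrease in ATP taken as cytotoxicity; AC50 derived by standard Hill fit of qHTS concentration-response data.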

[14] = Cell Viability - LYMP2-018 (AID 985); conditions: LYMP2-018 lymphoblastoid cells, viability (qHTS); series mostly up to 92.2 µM;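 also: plate controls were DMSO only for no effect and tetraoctylammonium bromide at 92 µM for full effect; nearly all actives have a fitted effect of over 50% in size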
Summary of the method: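 2500 cells/well; 5 hr 37 C; cmpd 24 hr 37 C, complete medium; CellTiter-Glo 30 min RT; luminescence. Tetraoctylammonium bromide positive control. AC50 via Hill fit.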

[15] = Cell Viability - LYMP1-002 - Assay at 24 hr (AID 993); conditions: LYMP1-002 lymphoblastoid cells viability; series mostly up to 92.2 µM; also: % is scaled to controls: 0 for no effect and ±100 for the full control effect
Summary of the method: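 CellTiter-Glo luminescence (intracellular ATP) after 24 h compound exposure, 37 C, in LYMP1-002 human lymphoblastoid cells; decreased ATP taken as cytotoxicity. AC50 from standard Hill fit of concentration-response curves.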

[16] = qHTS assay for environmental chemicals that activate the Aryl hydrocarbon Receptor (AhR) signaling pathway (AID 651777); conditions: 1A2-DRE human hepatoma cells, luciferase, 24 h; activation: active compounds read high; also: % of control where 0% means no effect; nearly all actives have a fitted effect of over 15% in size
Summary of the method: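 Concentration–response screening used 1,200 1A2-DRE cells per well, 24 hr compound exposure (37 C, 5% CO2), and One-Glo luminescence as the AhR-driven CYP1A2 reporter signal.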

[17] = qHTS assay for small molecule activators of the human pregnane X receptor (PXR) signaling pathway (AID 720659; call rule not given here; also: 0% is about no effect); conditions: DPX-2 HepG2 CYP3A4-luciferase, 24 h; series mostly up to 92.3 µM
[18] = Cellular Toxicity (caspase-3) N2a (AID 665); conditions: N2a cells, luminescence, normalized: DMSO 0%, 10 µM staurosporine 100%; series mostly up to 92.2 µM;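 also: compound exposure lasted 16 h at 37 °C before readout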
Summary of the method: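 Luminescent Caspase-Glo 3/7 readout in N2a mouse neuroblastoma cells after 16 h compound exposure at 37 °C. Signal scaled to DMSO (basal) and 10 uM staurosporine (100%). Concentration-response fitted with Hill equation for AC50.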

[19] = Cell Viability - LYMP2-009 (AID 968); conditions: LYMP2-009 lymphoblastoid cell viability; series mostly up to 92.2 µM;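 also: 0% = DMSO alone and the full-kill end = tetraoctylammonium bromide at 92 µM; nearly all actives have a fitted effect of over 55% in size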
[20] = Cell Viability - LYMP2-021 (AID 974); conditions: LYMP2-021 lymphoblastoid cells viability; series mostly up to 92.2 µM;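 also: compound exposure lasts 24 hours at 37 °C; % is scaled to controls: 0 for no effect and ±100 for the full control effect; nearly all actives have a fitted effect of over 55% in size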
Summary of the method: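 ATP luminescence (CellTiter-Glo, 30 min RT) after 24 h compound exposure at 37 C; 2500 human lymphoblastoid cells/well, 5 h settle beforehand. Cytotoxicity = concentration-dependent ATP drop, AC50 by Hill fit.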

NNC(N)=S
inactive: Potency [1] > 92 µM | Potency [2] | outcome [3] | outcome [4] | outcome [5] | Potency [6] | outcome [7] | Potency [8] | Potency [9] | outcome [10] | Potency [11] | Potency [12] | Potency [13] | Potency [14] | Potency [15] | activation [16] 0.972% | outcome [17]

CN(C)C(=O)Nc1ccc(Cl)cc1
inactive: Potency [1] > 92 µM | Potency [2] | outcome [3] | outcome [5] | Potency [6] | outcome [18] | outcome [7] | Potency [8] | Potency [9] | outcome [10] | Potency [11] | Potency [19] | Potency [20] | Potency [12] | Potency [13] | Potency [14] | Potency [15] | activation [16] 1.83% and 5.75% | outcome [17]

OCCCCO
inactive: Potency [1] > 92 µM | Potency [2] | outcome [3] | outcome [5] | Potency [6] | outcome [18] | outcome [7] | Potency [9] | outcome [10] | Potency [11] | Potency [19] | Potency [12] | Potency [13] | activation [16] -0.427%

Clc1ccc(Cl)c(Cl)c1
inactive: Potency [1] > 92 µM | Potency [2] | outcome [3] | outcome [5] | outcome [18] | Potency [8] | Potency [9] | outcome [10] | Potency [11] | Potency [19] | Potency [20] | Potency [12] | Potency [14] | Potency [15] | activation [16] 0.0505% and 0.0105%

ClCC(Cl)CCl
inactive: Potency [1] > 92 µM | Potency [2] | outcome [3] | outcome [4] | outcome [5] | Potency [6] | outcome [18] | outcome [7] | Potency [8] | Potency [9] | outcome [10] | Potency [11] | Potency [19] | Potency [20] | Potency [12] | Potency [13] | Potency [15] | outcome [17]

ClC(Cl)Br
inactive: Potency [1] > 92 µM | outcome [3] | outcome [4] | Potency [6] | outcome [18] | Potency [8] | Potency [9] | outcome [10] | Potency [11] | Potency [19] | Potency [20] | Potency [14] | Potency [15] | activation [16] 0.136% | outcome [17]

CC(Cl)(Cl)Cl
inactive: Potency [1] > 92 µM | Potency [2] | outcome [3] | outcome [4] | outcome [5] | Potency [6] | outcome [18] | outcome [7] | Potency [8] | Potency [9] | outcome [10] | Potency [11] | Potency [19] | Potency [20] | Potency [12] | Potency [13] | Potency [15] | activation [16] -0.393% and 0.414% | outcome [17]

COc1ccccc1N
inactive: Potency [1] > 92 µM | Potency [2] | outcome [3] | outcome [4] | outcome [5] | Potency [6] | outcome [18] | outcome [7] | Potency [8] | outcome [10] | Potency [11] | Potency [19] | Potency [20] | Potency [12] | Potency [13] | Potency [14] | activation [16] -0.373% | outcome [17]

CCCCCCCCCCCCCl
inactive: Potency [1] > 92 µM | Potency [2] | outcome [5] | Potency [6] | outcome [18] | outcome [7] | Potency [8] | outcome [10] | Potency [11] | Potency [19] | Potency [20] | Potency [12] | Potency [14] | Potency [15] | activation [16] 1.8% | outcome [17]

CCCCCOC(=O)c1ccccc1C(=O)OCCCCC
inactive: outcome [5] | Potency [6] | outcome [18] | outcome [7] | Potency [8] | Potency [9] | outcome [10] | Potency [11] | Potency [19] | Potency [20] | Potency [12] | Potency [14] | Potency [15] | activation [16] 0.174% and 4.48% | outcome [17]

O=S(=O)(Cl)c1ccccc1
inactive: Potency [1] > 92 µM | Potency [2] | outcome [3] | outcome [4] | outcome [7] | Potency [9] | outcome [10] | Potency [11] | Potency [19] | Potency [20] | Potency [12] | Potency [13] | Potency [14] | activation [16] 0.182% and 1.5% | outcome [17]

S=c1[nH]c2ccccc2[nH]1
inactive: Potency [1] > 92 µM | Potency [2] | outcome [3] | outcome [4] | outcome [5] | Potency [6] | outcome [18] | outcome [7] | Potency [8] | Potency [9] | outcome [10] | Potency [11] | Potency [19] | Potency [20] | Potency [12] | Potency [14] | Potency [15] | activation [16] 1.98% | outcome [17]

Clc1cccc2ccccc12
inactive: Potency [1] > 92 µM | Potency [2] | outcome [4] | outcome [5] | Potency [6] | outcome [18] | outcome [7] | Potency [8] | Potency [9] | outcome [10] | Potency [20] | Potency [13] | Potency [14] | Potency [15] | activation [16] -0.754% | outcome [17]

Nc1cc(Cl)cc(C(=O)O)c1Cl
inactive: Potency [2] | outcome [3] | outcome [4] | outcome [5] | outcome [18] | outcome [7] | Potency [8] | Potency [11] | Potency [19] | Potency [20] | Potency [13] | Potency [14] | Potency [15] | activation [16] 7.92% and 6.33% | outcome [17]

Cc1ccc(N=C=O)cc1N=C=O
inactive: Potency [2] | outcome [5] | Potency [6] | outcome [18] | outcome [7] | Potency [8] | Potency [9] | outcome [10] | Potency [11] | Potency [19] | Potency [20] | Potency [12] | Potency [13] | Potency [14] | Potency [15] | outcome [17]

CN(C)c1ccccc1
inactive: Potency [1] > 92 µM | Potency [2] | outcome [3] | outcome [5] | Potency [6] | outcome [18] | outcome [7] | Potency [9] | outcome [10] | Potency [11] | Potency [19] | Potency [20] | Potency [12] | Potency [13] | Potency [14] | Potency [15] | outcome [17]

From PubChem BioAssay (NCATS)
